Our source for the INHIBITION values is ChEMBL document CHEMBL4513216, “Probing the Open Global Health Chemical Diversity Library for Multistage-Active Starting Points for Next-Generation Antimalarials” (ACS Infect Dis, 2020).

Out of some 68,000 compounds screened, about 2,700 (4%) showed an effect of 50% or more. This is one part of a sample in which strong results are shown more often than they occur.

This experiment relates to Plasmodium berghei. In words: Screen against P. berghei liver stage (PbLuc), transformed with Luciferase, at 2uM. Type of experiment: functional, HepG2. The note with it: tested at 2 uM.
Regarding `COc1ccc(C[C@H]2CN(C(=O)c3cscn3)CC[C@@H]2OC)cc1`, the INHIBITION is listed as -6.39%.
Under `CCCN1CCC(c2nc3ccc(C)cn3n2)CC1` stands 20.01%; under `O=C(NCC(F)(F)F)C1CCCN(Cc2ccno2)C1` (stereo not given), 20.32%.
As to `NC(=O)NC(=O)CCSc1ccccc1Cl`, the INHIBITION is given as 12.14%.
The same measure for `CN(C)C(=O)CN1CCC(c2c(C(N)=O)sc3ncccc23)C1` (stereo not given): -21.9%.
Under `COc1ncnc(N(C)C)c1NC(=O)Cc1c[nH]c2ccc(F)cc12` stands 62.92%.
Under `Cc1cc(NC(=O)c2ccc(-n3ncc(C#N)c3N)cc2)n(C)n1` stands -28.98%; under `CC(=O)N1C(CN2CCCC2)C[C@@H]2CN(C(=O)c3ccoc3)CC[C@@H]21` (stereo not given in full), 4%.
Turning to `CC(C(=O)Nc1ccc(N2CCCCC2)nc1)n1ccnc1` (stereo not given), the INHIBITION is listed as -34.5%.
On to `CN(C)c1nc(N)nc(CN2CCC(c3ccccc3)CC2)n1`, for which the INHIBITION is reported as 29.6%.
Regarding `Nc1cc(N2CCCC(COc3ccc(F)cc3)C2)ncn1` (stereo not given), the INHIBITION is recorded as 42.11%.
Turning to `Cn1c(-c2ccccc2Cl)nc2cc(C(=O)NCC3(C)COC3)cnc21`, the INHIBITION was determined as 21.24%.
As for `CC(C)(C)CCNc1nccc(-c2c[nH][nH]c2=O)n1`, the INHIBITION was 22.5%.
The same measure for `CS(=O)(=O)CCCN1CCSCC1c1ccc(Cl)cc1` (stereo not given): 62.51%.
Consider `CCC(NC(=O)c1nn(C)cc1C(=O)O)c1ccccc1` (stereo not given), for which the INHIBITION is listed as 49.95%.
In the case of `Cc1cc(C[S+]([O-])CC(=O)NCc2cccc(Cl)c2)no1` (stereo not given), the INHIBITION is given as -11.2%.
The same measure for `Cc1nccn1C1CCCN(C(=O)c2ccc3cc[nH]c3c2)C1` (stereo not given): 74.35%; for `CCN(C)C[C@@H]1CN(C(=O)c2cc(-c3ccc(F)cc3)n[nH]2)C[C@@H]1CO`: 54.49%.
The same measure for `Cc1cccc(CN2CCC3(CCC(C(=O)N(C)C)O3)CC2)n1` (stereo not given): 58.4%; for `COCCNC(=O)Cn1c(-c2cccc(F)c2)nc(C)c(CCO)c1=O`: -4.75%.
Under `COc1ccc(S(=O)(=O)NCCCc2ccc(N(C)C)cc2)cc1F` stands 25.53%; under `O=C(N1CCc2ccccc2CC1)C1(O)Cc2ccccc2C1`, 32.93%; under `CN(C)S(=O)(=O)N1CCC(Oc2cccnn2)CC1`, 20.38%.
For the molecule `COCc1cn(CC2CCN(Cc3cc(C)[nH]n3)CC2)nn1`, the INHIBITION was 26.3%.
As for `Cc1cccc(N(C)S(=O)(=O)c2cc(C(=O)O)cs2)c1`, the INHIBITION came to 68.24%.
Under `C=C/C=c1\c(=C/C)oc2c(NCc3ccccc3)nc(CC)nc12` stands 17.42%.
The same measure for `Cn1ncnc1CNc1ccccc1C(=O)NC(C)(C)C`: -38.42%; for `Cc1ccc2oc(SCC(N)=O)nc2n1`: -30.1%.
The same measure for `CC(NC(=O)c1cc(-c2cccc(Cl)c2)no1)C(=O)N(C)C` (stereo not given): 50.59%.
Take `COc1ccc2c(c1)OCC(CNC1CCc3ncnn3C1)=C2` (stereo not given): the INHIBITION is listed as -34.12%.
`O=C(c1ccncc1F)N1CC[C@@H]2OC(COCC3CC3)CC[C@@H]21` (stereo not given in full): the INHIBITION was determined as 27.08%.
Under `CN(Cc1ccco1)Cc1ccccc1CNC(=O)c1cnc[nH]1` stands 21.27%.
The same measure for `O=c1c(-c2ccnc(NC3CCCCC3)n2)cnc2sc(Cl)cn12`: 10.83%.
The same measure for `CC1CCN(C(=O)[C@@H]2C[C@@H]3CCN(Cc4nccs4)C[C@H]3O2)CC1`: 31.76%; for `Cc1oc(-c2nc(C#N)c(NC(C)C)o2)cc1S(=O)(=O)N1CCCCC1`: 28.39%.
For `c1cnc(NCCCOC2CCOCC2)nc1`, the INHIBITION is given as 74.34%.
Under `Cc1ncsc1CCC(=O)NC1CCN(c2ccc(Cl)nn2)CC1` stands 2.04%.
Under `Cc1nccn1-c1ccc(NC(=O)C2CCCN2Cc2ccoc2)cc1` (stereo not given) stands 29.13%; under `CC1=Nc2c(c(=O)[nH]n2C(C)C)C(c2ccsc2)S1` (stereo not given), 14.2%; under `CC(C)c1nnc(NC(=O)C2CSCN2C(=O)C2CCC2)s1` (stereo not given), -52.32%.
Under `COC(=O)CCNC(=O)c1ccc(OCc2ccccc2)nc1` stands -45.68%.
Consider `CCCC(NC(=O)c1cncc(C)c1)c1nnn[nH]1` (stereo not given), for which the INHIBITION is on record as -10.41%.
The same measure for `Cn1nccc1-c1ccc2nc(C3CCNCC3)nn2c1`: 39.51%.
On to `COc1ccccc1CC(=O)NC(C)c1nc2cccnc2n1C(C)C` (stereo not given), for which the INHIBITION worked out at 24.44%.
The same measure for `CCOc1ccccc1CCNC(=O)NCC(O)c1ccsc1` (stereo not given): 53.63%.
Under `CCCc1n[nH]c(C2CN(C(=O)CCCn3ccnc3C)CCO2)n1` (stereo not given) stands -15.07%.
Turning to `Cn1cc(C(=O)NCCc2ccc(OC3CCCC3)cc2)ccc1=O`, the INHIBITION came out at -25.78%.
The same measure for `CC(NC(=O)N1CCC(OCc2ccccc2)CC1)c1nncn1C` (stereo not given): 29.11%; for `Cn1ccnc1CN(CCO)Cc1ccc(C(F)(F)F)cc1`: 9.42%.
Under `CC(C)N1CCCn2c(nc(CNC(=O)c3nccn3C)cc2=O)C1` stands -25.29%.
Regarding `Cn1c(CC(=O)O)c(Sc2ccccc2)c2ccccc21`, the INHIBITION is 52.89%.
Under `O=C(NC1CC1)c1cn(C2CCN(c3cc(C4CC4)ncn3)CC2)nn1` stands -26.81%; under `COCc1nc(C2CC2)nn1-c1cccc(F)c1`, -1.57%.
The same measure for `O=C([C@@H]1Cc2[nH]cnc2CN1C(=O)NC1CCCCC1)N1CCCC1`: 17.77%.
For the molecule `CCN1CCCc2cc(CN3CCc4c(nc(C)[nH]c4=O)C3)ccc21`, the INHIBITION was -9.49%.
